Experimental findings from PubChem BioAssay (NCI) are described below.

SMILES strings stand for the structures. This is part of a sample that, as a whole, favours compounds with a hit. Of some 83,000 tested, about 20% had one in any assay.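 Single-concentration screen, 48 h exposure, 96-well plates. Endpoint: percent growth. Below 10 = active.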 Unmarked numbers belong to inactive results. Active and inactive are the calls of the source.

Holding throughout (assay): NCI-60 one-dose screen, 48 h (100 = growth as untreated, 0 = no growth, -100 = all killed)
Conditions in all cases: 10 µM unless noted

The subject of assay [1] is T-47D breast.
The subject of assay [2] is BT-549 breast.
Assay [3] concerns MDA-MB-435 melanoma.
In assay [4] the test system is SW-620 colon.
Assay [5] relates to MCF7 breast.
The test system of assay [6] is HCT-116 colon.
Assay [7] relates to HCC-2998 colon.
Assay [8] concerns KM12 colon.

Turning to `COc1ccc(C(=O)N2c3ccccc3Sc3ccccc32)c(C(F)(F)F)c1`, the growth in assay [1] is 52.3%; in assay [2], 10.7%; in assay [3], -25% (active); in assay [4], 24.7%; in assay [5], 17%; in assay [6] it was 6.57% (active). Besides, the growth was 26% in assay [7] and 18% in assay [8].

Regarding `COc1ccc(/C=C2\CN(C(=O)C(Cl)Cl)C/C(=C\c3ccc(OC)cc3)C2=O)cc1`, the growth was 2.86% (active) in assay [1]; -19.3% (active) in assay [2]; -37.4% (active) in assay [3]; -41.5% (active) in assay [4]; -28.5% (active) in assay [5]; -70.2% (active) in assay [6]. Besides, the growth in assay [7] was -77% (active); in assay [8] it was -70.3% (active).

As for `CCN1CCN(CCNc2nccc(-c3c(-c4ccc(F)c(OC)c4)nc4sccn34)n2)S1(=O)=O`, the growth in assay [1] is 87.3%; in assay [2] it was 93.2%; in assay [3] it was 26.6%; in assay [4], 87.4%; in assay [5], 50%; in assay [6], 44.5%. The growth in assay [7] is 89%; in assay [8], 74.2%.

Regarding `O=C(CN1CCCCCC1)Nc1nc2ccc(NCc3ccc(Cl)cc3)cc2s1`, the growth in assay [1] is 94.7%; in assay [2], 92.6%; in assay [3] it was 100%; in assay [4] it was 97.9%; in assay [5] it was 84.9%; in assay [6], 75.8%. The growth in assay [7] was 114%; in assay [8] it was 96.6%.

In the case of `Cc1ccc(C2CC(c3nc(-c4ccc(Cl)cc4)oc3C)=NN2C(=O)c2ccncc2)cc1` (stereo not drawn), the growth in assay [1] is 77.7%; in assay [2] it was 96%; in assay [3], 88.7%; in assay [4] it was 93.4%; in assay [5] it was 84.1%; in assay [6] it was 94.8%. For the same compound, the growth in assay [7] is 97.6%; in assay [8], 88.3%.

For the compound `C=C1C(=O)O[C@H]2[C@H]1CC/C(COC(=O)c1ccc(C(=O)O)s1)=C\CC[C@@]1(C)O[C@@H]21`, the growth in assay [1] was 43%; in assay [2] it was 42.9%; in assay [3], 11.7%; in assay [4] it was 4.69% (active); in assay [5], 13%; in assay [6], 11.4%. Besides, the growth was 61.6% in assay [7] and 55.6% in assay [8].

With `CN1CCN(CCOc2ccc(-c3cnc4c(-c5cccc(F)c5F)cnn4c3)cc2)CC1`, the growth is 85.4% in assay [1]; 50.4% in assay [2]; -66.1% (active) in assay [3]; -68.9% (active) in assay [4]; -23.8% (active) in assay [5]; -65% (active) in assay [6]. Also, the growth in assay [7] was 101%; in assay [8], -68.9% (active).

`CCCn1cnc2c(c1=N)C(c1ccc(F)cc1)c1sc3c(F)cccc3c1O2` (stereo not drawn): the growth was 53.9% in assay [1]; 63.9% in assay [2]; -35.6% (active) in assay [3]; 25.1% in assay [4]; 15.1% in assay [5]; 36.3% in assay [6]. Also, the values for the growth in assay [7] and in assay [8] were 76.9% and 36.1%, respectively.

In the case of `CCNC(=O)Oc1ccc(/C(=C(/C)Cc2ccc(OC)cc2)c2ccc(OCCN3CCCCC3)cc2)cc1`, the growth in assay [1] is 42.5%; in assay [2], 92.5%; in assay [3], 68.1%; in assay [4], 77.8%; in assay [5], 29.9%; in assay [6] it was 49.2%. The growth in assay [7] is 67.9%; in assay [8] it was 67.8%.

Take `CCCn1nc(C(=O)N(C)Cc2ccccc2)c2c1CCC(N1CCc3ccccc31)C2` (stereo not drawn): the growth is 108% in assay [1]; 94.8% in assay [2]; 106% in assay [3]; 104% in assay [4]; 85.3% in assay [5]; 77.8% in assay [6]. Also, the growth in assay [7] is 116%; in assay [8], 106%.

On to `O=C1/C(=C/c2ccccc2F)CN(C(=O)C(Cl)Cl)C/C1=C\c1ccccc1F`, for which the growth is -7.38% (active) in assay [1]; -46.5% (active) in assay [2]; -56.8% (active) in assay [3]; -76.9% (active) in assay [4]; -49% (active) in assay [5]; -90.3% (active) in assay [6]. In addition, the results for the growth in assay [7] and in assay [8] were -76.9% (active) and -51.7% (active), respectively.

On to `N#C/C(=C\c1ccc(-c2cccc(C(F)(F)F)c2)o1)c1ccccc1`, for which the growth is 35.6% in assay [1]; 96.6% in assay [2]; 99.1% in assay [3]; 92.3% in assay [4]; 25.7% in assay [5]; 80.4% in assay [6]. Moreover, the values for the growth in assay [7] and in assay [8] were 100% and 79.3%, respectively.

For the compound `COc1cc(/C=C/C(=O)c2ccc(-n3cc(CN4CCN(c5cc6c(cc5F)c(=O)c(C(=O)O)cn6C5CC5)CC4)nn3)cc2)ccc1O`, the growth in assay [1] is 75.3%; in assay [2] it was 90.4%; in assay [3], 74%; in assay [4], 85.4%; in assay [5] it was 37.6%; in assay [6], -53.4% (active). Further, the growth in assay [7] was 59.3%; in assay [8] it was 29.9%.

`O=[N+]([O-])c1cc(NS(=O)(=O)c2ccccc2)ccc1NS(=O)(=O)c1ccccc1`: the growth was 104% in assay [1]; 74.9% in assay [2]; 123% in assay [3]; 84.4% in assay [4]; 112% in assay [5]; 87.1% in assay [6]. The growth is 99.3% in assay [7] and 103% in assay [8].

Turning to `CCCCNc1nnc2n(Cc3ccccc3)c(=O)c3c4c(sc3n12)CCCC4`, the growth in assay [1] is 43.2%; in assay [2], 56.3%; in assay [3], 51.8%; in assay [4] it was 23.3%; in assay [5], 43.4%; in assay [6], 27.2%. Besides, the values for the growth in assay [7] and in assay [8] were 65% and 49.8%, respectively.

Regarding `O=S(=O)(NCCNc1nccc(-c2c(-c3cccc(O)c3)nc3occn23)n1)c1ccc(Br)cc1`, the growth was 11.3% in assay [1]; 45.1% in assay [2]; 13.1% in assay [3]; 34.8% in assay [4]; 17.7% in assay [5]; 10.2% in assay [6]. Also, the results for the growth in assay [7] and in assay [8] were 50.7% and 27%, respectively.

Turning to `Cc1ccc2nc(NC(=O)CSc3nc(-c4ccccc4)c(C#N)c4nnnn34)sc2c1`, the growth was 100% in assay [1]; 106% in assay [2]; 105% in assay [3]; 104% in assay [4]; 95.7% in assay [5]; 99.1% in assay [6]. Moreover, the figures for the growth in assay [7] and in assay [8] were 103% and 102%, respectively.

In the case of `O=C(CSc1nc(-c2ccccc2)cc(=O)[nH]1)Nc1nc(-c2ccccc2)cs1`, the growth in assay [1] was 71.8%; in assay [2], 88%; in assay [3], 105%; in assay [4] it was 107%; in assay [5], 76.9%; in assay [6], 90.3%. For the same compound, the growth in assay [7] is 111%; in assay [8], 95.5%.

Turning to `CC(=O)Oc1ccc(OC(C)=O)c2ccccc12`, the growth in assay [1] was -49.6% (active); in assay [2], 96.8%; in assay [3] it was 95.8%; in assay [4] it was 109%; in assay [5], 57.3%; in assay [6] it was 51.6%. Moreover, the growth in assay [7] was 103%; in assay [8], 100%.

As to `COc1ccc(Cn2cc3c(c2-c2ccccc2)CCc2cnoc2-3)cc1`, the growth in assay [1] was 64.7%; in assay [2], 45.3%; in assay [3], 3.43% (active); in assay [4], 18.3%; in assay [5], 14.6%; in assay [6] it was 0.167% (active). Also, the figures for the growth in assay [7] and in assay [8] were 12.5% and 0.62% (active), respectively.

In the case of `Cc1ccc(/C=C/C(=O)Nc2ncc(Cc3ccc(F)cc3)s2)o1`, the growth in assay [1] was 58.5%; in assay [2], 68.9%; in assay [3], -25.9% (active); in assay [4] it was 24.6%; in assay [5], 14%; in assay [6] it was 33.5%. Moreover, the growth in assay [7] is 48.8%; in assay [8], 21%.

Regarding `CCN(CC)CCCOc1ccc2ncnc(Nc3ccc(Oc4cccc(C(F)(F)F)c4)c(Cl)c3)c2c1`, the growth in assay [1] was 18.7%; in assay [2], 81.4%; in assay [3], -85.7% (active); in assay [4] it was -87% (active); in assay [5], -45.2% (active); in assay [6], -10.1% (active). Further, the growth in assay [7] was -85.4% (active); in assay [8] it was -24.3% (active).

Regarding `Nc1nc2c(c3ncccc13)C(c1cccc(Cl)c1)Cc1ncccc1-2` (stereo not drawn), the growth in assay [1] is 30.1%; in assay [2], 38.7%; in assay [3], -57.9% (active); in assay [4], 23.1%; in assay [5], 17.2%; in assay [6] it was 24.4%. In addition, the values for the growth in assay [7] and in assay [8] were 34.4% and 19.4%, respectively.

Consider `Nc1nc(N)c2c(n1)NC(c1cccc(Nc3ccnc4cc(C(F)(F)F)ccc34)c1)CC(c1ccc(Br)cc1)=N2` (stereo not drawn), for which the growth was 68.9% in assay [1]; 114% in assay [2]; -25.8% (active) in assay [3]; 31.1% in assay [4]; 17.3% in assay [5]; 16.2% in assay [6]. The values for the growth in assay [7] and in assay [8] were 55.1% and 28.3%, respectively.

`O=C(CI)NC(=O)NC(=O)NCc1ccccc1`: the growth in assay [1] was 18.8%; in assay [2], 37.2%; in assay [3] it was 21%; in assay [4] it was 25.2%; in assay [5], 12%; in assay [6], 13.3%. The growth in assay [7] is 95.3%; in assay [8] it was 88.6%.

As for `[2H]C([2H])([2H])Oc1ccc(F)cc1/C=C/C(=O)/C=C(O)/C=C/c1cc(F)ccc1OC([2H])([2H])[2H]`, the growth in assay [1] was 73.5%; in assay [2] it was 93.3%; in assay [3] it was 84.5%; in assay [4], 102%; in assay [5], 70%; in assay [6], 83.9%. In addition, the growth in assay [7] is 105%; in assay [8], 98.4%.

In the case of `N#Cc1cncc(-c2ccc3ncnc(Nc4cccc(Cl)c4)c3c2)c1`, the growth is 56.4% in assay [1]; 69.7% in assay [2]; 93.4% in assay [3]; 97.6% in assay [4]; 75.9% in assay [5]; 36.6% in assay [6]. Further, the growth in assay [7] was 88.4%; in assay [8], 90.2%.

Consider `Cc1ccc(/C=C(\C#N)n2nnc3cc(F)c(F)cc32)cc1`, for which the growth in assay [1] is -10.3% (active); in assay [2], -18.4% (active); in assay [3] it was -35.4% (active); in assay [4], 9.9% (active); in assay [5], 12.6%; in assay [6] it was -76.6% (active). Moreover, the growth in assay [7] is -10.6% (active); in assay [8], 8% (active).

Turning to `O=C(c1c[nH]c2ccccc12)c1n[nH]c(=S)n1-c1cccc(Br)c1`, the growth in assay [1] is 26.1%; in assay [2], 120%; in assay [3], 102%; in assay [4], 94.6%; in assay [5] it was 33.4%; in assay [6] it was 89.7%. Further, the growth was 38.8% in assay [7] and 50.7% in assay [8].

For the compound `N=c1c(S(=O)(=O)c2ccccc2)cc2c(=O)n3ccccc3nc2n1CC1CCCO1` (stereo not drawn), the growth in assay [1] is 104%; in assay [2], 101%; in assay [3], 109%; in assay [4], 96.1%; in assay [5], 106%; in assay [6], 105%. In addition, the growth in assay [7] is 105%; in assay [8] it was 108%.

Take `COc1ccc(/C=C/C(c2cc(OC)c(OC)c(OC)c2)n2ccnc2)cc1O` (stereo not drawn): the growth in assay [1] is 40.6%; in assay [2], 44.3%; in assay [3], -25.6% (active); in assay [4], 17.4%; in assay [5] it was 17.9%; in assay [6], 16.7%. The growth in assay [7] was 77%; in assay [8], 29%.
